# In PubChem BioAssay (EPA / NIEHS):
# Active and inactive are the calls of the source. The calls were made as follows: active = hit-call score of the fitted dose curve at least 0.9, where 1 is the maximum; inactive = score below 0.9.
# Assays:
# Conditions in all cases: mRNA level, 48 h; actives raise or lower the signal
# [1] = read-out: sulfotransferase 2A1 (SULT2A1), SULT2A1 (gene 6822); experiment: LTEA_HepaRG_SULT2A1: Life Technologies and Expression Analysis (LTEA) Assay for sulfotransferase 2A1 (SULT2A1) using HepaRG (AID 2283531)
# How it was run: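 Expression change of SULT2A1, by qRT-PCR with three housekeeping-gene normalization, was scored bidirectionally versus DMSO. Cells: differentiated HepaRG, dosed in duplicate for 48 h across 8 points, highest 100 µM, half-log dilution, 0.5% DMSO.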
# [2] = read-out: Transforming Growth Factor (TGFA), TGFA (gene 7039); experiment: LTEA_HepaRG_TGFA: Life Technologies and Expression Analysis (LTEA) Assay for Transforming Growth Factor (TGFA) using HepaRG (AID 2283532)
# How it was run: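 Differentiated human HepaRG cells, plated 48 h then switched to serum-free induction medium, were exposed in duplicate for 48 h to 8-point half-log series from 100 uM in 0.5% DMSO. TGFA mRNA measured by qRT-PCR, normalized to ACTB/GAPDH/POLR2A, bidirectional fit versus DMSO.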
# [3] = read-out: Transforming Growth Factor (TGFB1), TGFB1 (gene 7040); experiment: LTEA_HepaRG_TGFB1: Life Technologies and Expression Analysis (LTEA) Assay for Transforming Growth Factor (TGFB1) Transporter using HepaRG (AID 2283533)
# How it was run: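 TGFB1 transcript measured by qRT-PCR with normalisation to three housekeeping genes (ACTB, GAPDH, POLR2A); human HepaRG line treated in duplicate for 48 hr with an 8-point series topping at 100 uM, 0.5% DMSO vehicle, bidirectionally fitted.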
# TIMP1, TIMP1 (gene 7076) = experiment: LTEA_HepaRG_TIMP1: Life Technologies and Expression Analysis (LTEA) Assay for TIMP1 using HepaRG (AID 2283534)
# How it was run: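 Bidirectional change in TIMP1 transcript versus 0.5% DMSO, measured by TaqMan qRT-PCR with three housekeeping genes for normalization. HepaRG human liver cells dosed 48 h in duplicate, top concentration 100 uM with half-log dilutions.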
# [4] = read-out: Tumor necrosis factor receptor 1 (TNFRSF1A), TNFRSF1A (gene 7132); experiment: LTEA_HepaRG_TNFRSF1A: Life Technologies and Expression Analysis (LTEA) Assay for Tumor necrosis factor receptor 1 (TNFRSF1A) using HepaRG (AID 2283535)
# How it was run: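 mRNA measured by qRT-PCR (TaqMan, Fluidigm arrays) against ACTB/GAPDH/POLR2A housekeepers after 48 h chemical exposure of HepaRG cells. Top concentration 100 uM, half-log 8-point series, duplicates; vehicle 0.5% DMSO, both fit directions.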
# [5] = read-out: Thyroid Hormone Responsive (THRSP), THRSP (gene 7069); experiment: LTEA_HepaRG_THRSP: Life Technologies and Expression Analysis (LTEA) Assay for Thyroid Hormone Responsive (THRSP) using HepaRG (AID 2283536)
# How it was run: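 Differentiated human HepaRG cells were exposed in duplicate for 48 h in serum-free induction medium to eight concentrations (top 100 uM, half-log steps, 0.5% DMSO). Expression was quantified by TaqMan qRT-PCR, normalized to ACTB, GAPDH and POLR2A, with bidirectional fitting against DMSO.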
# [6] = read-out: UDP glucuronosyltransferase (UGT1A1), UGT1A1 (gene 54658); experiment: LTEA_HepaRG_UGT1A1: Life Technologies and Expression Analysis (LTEA) Assay for UDP glucuronosyltransferase (UGT1A1) using HepaRG (AID 2283538)
# How it was run: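 Readout is UGT1A1 transcript level by qRT-PCR, normalized to three housekeeping genes, after 48 h chemical treatment of HepaRG cells. Concentrations ran from 100 uM down in half-log steps with 0.5% DMSO, and gain or loss relative to DMSO was fitted.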
# [7] = read-out: UDP glucuronosyltransferase (UGT1A6), UGT1A6 (gene 54578); experiment: LTEA_HepaRG_UGT1A6: Life Technologies and Expression Analysis (LTEA) Assay for UDP glucuronosyltransferase (UGT1A6) using HepaRG (AID 2283539)
# How it was run: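 Expression was quantified by TaqMan qRT-PCR on Fluidigm arrays with ACTB/GAPDH/POLR2A normalization and bidirectional fitting against 0.5% DMSO. HepaRG cells (~100,000/well) were treated in duplicate for 48 h at eight half-log concentrations up to 100 uM in serum-free induction medium.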
# [8] = read-out: X-box binding protein 1 (XBP1), XBP1 (gene 7494); experiment: LTEA_HepaRG_XBP1: Life Technologies and Expression Analysis (LTEA) Assay for X-box binding protein 1 (XBP1) using HepaRG (AID 2283540)
# How it was run: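 XBP1 transcript by qRT-PCR (housekeeping-normalized: ACTB, GAPDH, POLR2A) after 48 h chemical treatment of HepaRG cells, 8-point half-log series topping at 100 uM, vehicle 0.5% DMSO. Gain and loss of signal fitted relative to DMSO.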
# [9] = read-out: Cellular tumor antigen p53 (Homo sapiens) (UniProt P04637); experiment: LTEA_HepaRG_TP53: Life Technologies and Expression Analysis (LTEA) Assay for Tumor Protein P53 (TP53) using HepaRG (AID 2283537)
# How it was run: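 HepaRG, 48 h exposure, top 100 uM, half-log 8-point, 0.5% DMSO vehicle, duplicates. Read: TP53 mRNA by TaqMan qRT-PCR, normalised to ACTB/GAPDH/POLR2A; bidirectional fit vs DMSO.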
# Sequence of Cellular tumor antigen p53 (Homo sapiens) (P04637 whole entry, looked up): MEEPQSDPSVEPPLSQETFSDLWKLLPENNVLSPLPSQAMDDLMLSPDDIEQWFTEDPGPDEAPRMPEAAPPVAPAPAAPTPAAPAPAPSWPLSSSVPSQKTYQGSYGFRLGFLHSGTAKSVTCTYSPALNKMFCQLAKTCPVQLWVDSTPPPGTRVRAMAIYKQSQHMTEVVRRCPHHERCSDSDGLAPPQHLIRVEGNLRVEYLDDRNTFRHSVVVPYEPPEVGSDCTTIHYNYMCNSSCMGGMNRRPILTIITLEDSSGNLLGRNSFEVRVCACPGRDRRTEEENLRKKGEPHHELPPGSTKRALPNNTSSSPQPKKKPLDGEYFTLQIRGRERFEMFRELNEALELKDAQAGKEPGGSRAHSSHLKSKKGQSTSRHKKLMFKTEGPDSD
Structure (SMILES),outcome [1],outcome [2],outcome [3],"outcome (TIMP1, TIMP1 (gene 7076))",outcome [4],outcome [5],AC50 [6],outcome [7],outcome [8],outcome [9],outcome [6],AC50 [1],AC50 [5],AC50 [8],AC50 [9]
Cc1nc(N(C)C)nc(OC(=O)N(C)C)c1C,inactive,inactive,inactive,inactive,inactive,inactive,13.9 µM (active),inactive,inactive,,,,,,
O=c1n(Cl)c(=O)n(Cl)c(=O)n1Cl,inactive,inactive,inactive,inactive,inactive,inactive,,inactive,inactive,inactive,inactive,,,,
CCOP(=O)(OCC)Oc1nc(Cl)c(Cl)cc1Cl,,inactive,inactive,inactive,inactive,,,inactive,,inactive,inactive,75.9 µM (active),84.2 µM (active),83.1 µM (active),
Cc1c(COC(=O)[C@@H]2[C@H](/C=C(\Cl)C(F)(F)F)C2(C)C)cccc1-c1ccccc1,inactive,inactive,inactive,inactive,inactive,inactive,11.7 µM (active),inactive,inactive,inactive,,,,,
CCCN(CC)CC1COC2(CCC(C(C)(C)C)CC2)O1 (configuration not stated),inactive,inactive,inactive,inactive,inactive,,,inactive,inactive,inactive,inactive,,0.319 µM (active),,
CCOc1nc(F)cc2nc(S(=O)(=O)Nc3c(Cl)cccc3Cl)nn12,inactive,inactive,inactive,inactive,inactive,inactive,,inactive,inactive,inactive,inactive,,,,
CN=C=S,inactive,inactive,inactive,inactive,,inactive,,inactive,,inactive,inactive,,,17.3 µM (active),
CC(C)NC(=O)N1CC(=O)N(c2cc(Cl)cc(Cl)c2)C1=O,,inactive,inactive,inactive,inactive,,4.3 µM (active),inactive,,inactive,,13.1 µM (active),50 µM (active),14.8 µM (active),
O=P(O)(O)CCCl,inactive,inactive,inactive,inactive,inactive,inactive,,inactive,inactive,,inactive,,,,254 nM (active)
CC1(C)CCC(=Cc2ccc(Cl)cc2)C1(O)Cn1cncn1 (configuration not stated),inactive,inactive,inactive,inactive,inactive,,5.72 µM (active),inactive,inactive,inactive,,,24.1 µM (active),,
COc1cc(OC)nc(NC(=O)NS(=O)(=O)c2ncccc2OCC(F)(F)F)n1,inactive,inactive,inactive,inactive,inactive,inactive,,inactive,inactive,inactive,inactive,,,,
CC(C)Oc1cccc(NC(=O)c2ccccc2C(F)(F)F)c1,inactive,inactive,inactive,inactive,inactive,inactive,29.4 µM (active),inactive,inactive,inactive,,,,,
CCOc1cc(C(C)(C)C)ccc1C1COC(c2c(F)cccc2F)=N1 (configuration not stated),,inactive,inactive,inactive,inactive,inactive,8.48 µM (active),inactive,inactive,,,8.25 µM (active),,,
COP(=S)(OC)SCn1nnc2ccccc2c1=O,inactive,inactive,inactive,inactive,inactive,inactive,43.2 µM (active),inactive,inactive,inactive,,,,,
COP(=O)(OC)O/C(C)=C/C(=O)N(C)C,inactive,inactive,inactive,inactive,inactive,inactive,,inactive,inactive,inactive,inactive,,,,
Nc1c(Cl)c(Cl)nc(C(=O)O)c1Cl,inactive,inactive,inactive,inactive,inactive,inactive,,inactive,inactive,inactive,inactive,,,,
COC(=O)NC(=S)Nc1ccccc1NC(=S)NC(=O)OC,inactive,inactive,inactive,inactive,inactive,inactive,14.3 µM (active),inactive,inactive,inactive,,,,,
